# Data taken from the supplement of paper PMC4188521.
# Compound: CCc1cnn2c(NCc3ccc[n+]([O-])c3)cc(N3CCCC[C@H]3CCO)nc12 [dinaciclib]
# Test: cell viability remaining relative to DMSO control; higher = less cytotoxic (more viable cells)
# Conditions: 100 nM; 24 h
# Procedure: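 Solid tumor cell lines were treated with dinaciclib (100 nM) for 24 hr. Viability was measured by CellTiter-Glo ATP luminescence and expressed as % of DMSO-treated control wells (mean of 2-6 plates, triplicate wells per plate).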
row,Target,cell viability remaining
1,HCC827,67.9%
2,SKMEL24,81.7%
3,BT20,45.2%
4,A549,55.3%
5,A2780,44.5%
6,A498,68.3%
7,HCC1187,21.6%
8,SW48,55.8%
9,OVKATE,105%
10,COLO201,67.8%
11,NUGC4,108%
12,H1703,5.5%
13,SKMEL1,68.9%
14,HT144,48.6%
15,SNU5,69.5%
16,MIAPACA2,41.2%
17,HCC1954,38%
18,KURAMOCHI,121%
19,MESSA,33.4%
20,CAPAN2,51.4%

row,Target,cell viability remaining
1,MDAMB436,67.8%
2,SKLMS1,82.9%
3,DLD1,46.8%
4,SNU423,36.7%
5,SW948,72.6%
6,COV318,79.8%
7,OE33,51.6%
8,SAOS2,32.2%
9,OVSAHO,61.8%
10,ACHN,72.1%
11,SKMEL30,62.5%
12,SKMEL3,42.9%
13,LOVO,88.9%
14,OVTOKO,95.4%
15,JIMT1,66.2%
16,HMCB,37.5%
17,HEC251,91.8%
18,CAPAN1,85.3%
19,ES2,52.5%
20,HCT8,51.3%
